PubChem BioAssay (NCI)
About 79,000 compounds went through this panel and 15% of them were active in at least one assay; those are over-represented in the sample as a whole. A number with no mark means an inactive call. The source made the active and inactive calls. Rule as the data show it: active = growth inhibition above about 70%; inactive = the rest.

Columns and labels:
[1] = NCI Yeast Anticancer Drug Screen. Data for the rad50 strain (AID 155);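 also: 0% = growth of vehicle-only cultures of the same strain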; details: S. cerevisiae rad50 strain growth inhibition, stronger effect = higher value
Procedure, shortened: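 A DNA repair-deficient yeast mutant serves as the test organism; compound-induced growth inhibition is calculated against vehicle-treated cells.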

[2] = NCI Yeast Anticancer Drug Screen. Data for the mec2-1 strain (AID 157); details: S. cerevisiae mec2-1 strain, stronger effect = higher value
Procedure, shortened: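 Strain: mec2-1 (DNA repair/cell cycle alteration). Compound exposure, then growth measured; inhibition expressed relative to vehicle.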

[3] = NCI Yeast Anticancer Drug Screen. Data for the sgs1 mgt1 strain (AID 161);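 also: 0% = growth of cultures given vehicle only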; details: S. cerevisiae sgs1 mgt1 strain, stronger effect = higher value
Procedure, shortened: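 Test agents were incubated with a DNA-repair-mutant yeast strain. Growth was then read and compared against vehicle-treated controls.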

[4] = NCI Yeast Anticancer Drug Screen. Data for the cln2 rad14 strain (AID 165);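 also: 0% = growth equal to vehicle treated cultures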; details: S. cerevisiae cln2 rad14 strain, stronger effect = higher value
Procedure, shortened: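 Compounds are applied to the cln2 rad14 yeast strain, and growth is then compared with that of vehicle-treated cultures to give inhibition.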

[5] = NCI Yeast Anticancer Drug Screen. Data for the bub3 strain (AID 167); details: S. cerevisiae bub3 mutant strain, stronger effect = higher value
Procedure, shortened: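 Inhibition values come from growth of compound-treated mutant yeast normalised to vehicle-treated controls.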

[6] = NCI Yeast Anticancer Drug Screen. Data for the mlh1 rad18 strain (AID 175); details: S. cerevisiae mlh1 rad18 strain growth inhibition, stronger effect = higher value
Procedure, shortened: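 Read-out is yeast growth inhibition, calculated against vehicle-only controls. The compound was applied to a strain engineered with DNA damage repair alterations.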

[7] = at 5.0 µM (retest, dose inferred, filed as 0.5)
[8] = at 50.0 µM (retest, dose inferred, filed as 5.0)

Row | Compound | growth inhibition [1, 7] | growth inhibition [1, 8] | growth inhibition ([1]; at 50.0 µM) | growth inhibition [2, 7] | growth inhibition [2, 8] | growth inhibition ([2]; at 50.0 µM) | growth inhibition [3, 7] | growth inhibition [3, 8] | growth inhibition ([3]; at 50.0 µM) | growth inhibition [4, 7] | growth inhibition [4, 8] | growth inhibition ([4]; at 50.0 µM) | growth inhibition [5, 7] | growth inhibition [5, 8] | growth inhibition ([5]; at 50.0 µM) | growth inhibition [6, 7] | growth inhibition [6, 8] | growth inhibition ([6]; at 50.0 µM)
1 | CC(C)(C)c1ccc(Br)c(CCC(=O)NO)c1 | -2% | 94% (active) | 97% (active) | -1% | 98% (active) | 98.6% (active) | -15% | 96% (active) | 97% (active) | -3% | 91% (active) | 98.7% (active) | -1% | 96% (active) | 97.7% (active) | 9% | 98% (active) | 97.8% (active)
2 | CC(=O)C1(C(C)=O)C2=C(C(=O)C(Cl)=C(Cl)C2=O)N2C=CC=CC21 (configuration not stated) | 85% (active) | 95% (active) | 98.3% (active) | 81% (active) | 97% (active) | 98.5% (active) | 78% (active) | 97% (active) | 98.3% (active) | 40% | 95% (active) | 96.8% (active) | 91% (active) | 97% (active) | 98.3% (active) | 92% (active) | 96% (active) | 98.2% (active)
3 | S=C(NC(=S)Nc1ccccc1)Nc1ccccc1 | 0% | 29% | 93.8% (active) | -5% | 37% | 82.9% (active) | 7% | 69% | 96.3% (active) | -8% | 8% | 91.7% (active) | -1% | 21% | 96.3% (active) | 8% | 55% | 95.3% (active)
4 | Oc1ccc2c(c1O)/C(=C/C=NCC1(O)OCC(O)C(O)C1O)C=N2 (configuration not stated) | 2% | -7% | 67.3% | 5% | -7% | 67.4% | 4% | 1% | 88.4% (active) | 0% | -9% | 83.5% (active) | 2% | -3% | 48.3% | 2% | -2% | 77% (active)
5 | COC(=O)/C=C(\NC1CC(OC2C[C@](O)(C(C)=O)Cc3c(O)c4c(c(O)c32)C(=O)c2c(OC)cccc2C4=O)OC(C)C1O)C(=O)OC (some centres not stated) | 25% | 97% (active) | 97.5% (active) | 15% | 98% (active) | 97.7% (active) | -3% | 97% (active) | 97.7% (active) | 2% | 96% (active) | 94.9% (active) | 7% | 98% (active) | 74.2% (active) | -6% | 98% (active) | 98.3% (active)
6 | CCCCCCCCCC(=O)CC(=O)c1ccc(O)cc1O | 33% | 96% (active) | 86.5% (active) | 27% | 97% (active) | 89.5% (active) | 50% | 98% (active) | 89.7% (active) | 37% | 97% (active) | 88.6% (active) | 39% | 98% (active) | 89.2% (active) | 48% | 97% (active) | 87.5% (active)
7 | [N-]=[N+]=Nc1c([N+](=O)[O-])c(Cl)nc2ccccc12 | 27% | 95% (active) | 86% (active) | 22% | 99% (active) | 90.7% (active) | 34% | 99% (active) | 92% (active) | 11% | 87% (active) | 90.5% (active) | 50% | 99% (active) | 90.6% (active) | 36% | 98% (active) | 88.2% (active)
8 | Clc1ccc(C2=C(c3ccccc3)C(c3ccc(Cl)cc3)N3C(=N[C@H]4CCCC[C@@H]43)N2)cc1 (some centres not stated) | 4% | 15% | 88.2% (active) | 9% | 7% | 88.4% (active) | -14% | -27% | 89.3% (active) | -1% | -5% | 90% (active) | -1% | -1% | 87.7% (active) | 7% | 7% | 91.5% (active)
9 | O=C(CNS(=O)(=O)Cc1ccccc1)NCC(=O)NNc1ccccc1 | 12% | 55% | 59.5% | 1% | 29% | 29.4% | -5% | 63% | 58.2% | 12% | 40% | 44.4% | 1% | 53% | 20.1% | 31% | 76% (active) | 81.7% (active)
10 | CC(C)CCCC(C)C1CCC2C3C=CC4=CCCCC4(C)C3CCC12C (configuration not stated) | -18% | 95% (active) | 97.6% (active) | 3% | 98% (active) | 94.8% (active) | -8% | 96% (active) | 8.35% | -5% | 94% (active) | 93% (active) | -4% | 93% (active) | 91.2% (active) | 31% | 98% (active) | 98.1% (active)
11 | CCOc1nc(N)nc(C)c1N=Nc1ccc(Cl)cc1Cl | 10% | 92% (active) | 72.8% (active) | 0% | 50% | 16.9% | 5% | 88% (active) | 22.4% | 15% | 77% (active) | 36.4% | 5% | 94% (active) | 73.8% (active) | 14% | 97% (active) | 45%
12 | O=C1OCCCN1/N=C/c1ccc([N+](=O)[O-])o1 | 16% | 59% | 82% (active) | 4% | 31% | 55% | 10% | 65% | 84.8% (active) | 2% | 32% | 42.3% | 8% | 62% | 52.3% | 24% | 78% (active) | 89.2% (active)
13 | COC1OC(CBr)C(OC(c2ccccc2)(c2ccccc2)c2ccccc2)C(OC(c2ccccc2)(c2ccccc2)c2ccccc2)C1OC(c1ccccc1)(c1ccccc1)c1ccccc1 (configuration not stated) | -11% | 11% | 98.8% (active) | -12% | -27% | 98.7% (active) | -11% | -9% | 98.5% (active) | -8% | 33% | 96.5% (active) | -2% | 25% | 97.7% (active) | -5% | 32% | 98% (active)
14 | CC(O)CCCOC(c1ccccc1)(c1ccccc1)c1ccccc1 (configuration not stated) | 19% | 97% (active) | 86.5% (active) | 9% | 97% (active) | 83.8% (active) | 17% | 95% (active) | 80.8% (active) | 15% | 94% (active) | 82.7% (active) | 28% | 93% (active) | 80.5% (active) | 19% | 96% (active) | 84.4% (active)
15 | CCCCCCC(=O)Nc1ccc(OC(=O)CCCCCC)c(=O)cc1 | 8% | 99% (active) | 98.8% (active) | 36% | 100% (active) | 99.2% (active) | 33% | 99% (active) | 99.3% (active) | -14% | 99% (active) | 98% (active) | 15% | 99% (active) | 99.2% (active) | 26% | 99% (active) | 98.5% (active)
16 | COC(=O)C1(Cc2ccc(C)cc2)Cc2c(C)cccc2C1=O (configuration not stated) | -2% | 47% | 70.3% (active) | -2% | 35% | 39.9% | 13% | 45% | 75.8% (active) | 6% | 32% | 55.9% | 17% | 71% (active) | 75.2% (active) | -1% | 54% | 54.4%
17 | O=C1CCCCC1=C(I)I | 18% | 18% | 56.2% | 18% | 18% | 66.5% | 13% | 13% | 68.8% | -4% | -4% | 39.8% | 2% | 2% | 74.4% (active) | 12% | 12% | 72.2% (active)
18 | CC1(c2ccc(S(=O)(=O)c3ccccc3)cc2)OC(=O)C=CC1=O (configuration not stated) | 82% (active) | 100% (active) | 99.2% (active) | 92% (active) | 99% (active) | 99.5% (active) | 94% (active) | 99% (active) | 99.5% (active) | 44% | 98% (active) | 99.2% (active) | 94% (active) | 99% (active) | 99.5% (active) | 97% (active) | 99% (active) | 99.5% (active)
19 | COc1ccc(N=NN2CCCC2)cc1 | 35% | 42% | 89.7% (active) | 25% | 27% | 92.5% (active) | 45% | 52% | 86.3% (active) | 46% | 56% | 89.7% (active) | 49% | 50% | 90.5% (active) | 14% | 33% | 91.2% (active)
